Hits are enriched below; roughly 3.2% of the tested compounds scored in any of these assays.
CHT inh: inhibits the human high affinity choline transporter; Q9GZV3; CHT-expressing cells, membrane potential dye, choline response; stronger effect = lower value; actives 0.86% (n = 310,000); B-score at 10 µM;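 active = B-score over 3 SD under the library average, and starting fluorescence ratio not unusually high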;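 note: choline stimulus applied at its EC90 after an EC20 pre-addition; B-score computed on integrated fluorescence ratio after choline addition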
Target sequence (Q9GZV3 whole entry, looked up): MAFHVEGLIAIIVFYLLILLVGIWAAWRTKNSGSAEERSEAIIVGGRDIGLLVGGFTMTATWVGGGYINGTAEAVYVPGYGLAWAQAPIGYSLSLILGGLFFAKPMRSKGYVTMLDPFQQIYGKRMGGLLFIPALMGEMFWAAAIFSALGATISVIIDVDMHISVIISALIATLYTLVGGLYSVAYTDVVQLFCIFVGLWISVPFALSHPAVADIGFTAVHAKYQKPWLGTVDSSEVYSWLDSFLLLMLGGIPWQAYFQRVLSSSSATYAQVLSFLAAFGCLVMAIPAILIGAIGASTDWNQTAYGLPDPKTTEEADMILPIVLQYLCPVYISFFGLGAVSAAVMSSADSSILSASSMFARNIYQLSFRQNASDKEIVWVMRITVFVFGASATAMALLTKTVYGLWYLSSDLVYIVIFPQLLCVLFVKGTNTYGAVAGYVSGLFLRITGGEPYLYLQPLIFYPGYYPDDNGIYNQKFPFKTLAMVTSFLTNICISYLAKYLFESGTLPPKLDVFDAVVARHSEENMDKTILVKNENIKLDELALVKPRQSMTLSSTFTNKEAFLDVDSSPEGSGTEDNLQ
HDAC3 inhib: human HDAC3 inhibition; O15379; recombinant HDAC3, fluorogenic peptide/trypsin coupled, fluorescence; inhibition, % at 8.3 µM; actives 0.15% (n = 320,000); AID 2718; in the data active = inhibition above about 26%, passing the limit was not always enough
ANO1 block: mouse TMEM16A channel inhibition, primary screen. Q8BHY3. HEK293 TMEM16A/YFP iodide influx fluorescence, ionomycin. normalized B-score (activity score, 25-100; higher = stronger inhibition) at 10 µM. actives 1.2% (n = 310,000);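 active = ratio plate-corrected score three or more library SD toward inhibition, starting fluorescence score within five deviations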;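 note: score derived from kinetic fluorescence span divided by baseline fluorescence per well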
CHT PAM: allosteric activators of human choline transporter CHT | Q9GZV3 | CHT-expressing cells, membrane potential dye, choline EC20; stronger effect = higher value; LV-AA mutant CHT in HEK293 cells | B-score at 10 µM | actives 0.49% (n = 310,000) | AID 488977;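 active = initial fluorescence not abnormally high and integrated response B-score, plate-corrected, over 3 SD above library mean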
PHOSPHO1 block: inhibitors of human PHOSPHO1 phosphatase. recombinant PHOSPHO1, absorbance phosphatase assay. actives 1.1% (n = 290,000). inhibition, % at 13.3 µM. AID 1565. Q8TCT1; in the data active = inhibition above about 60%
ANO1 activ: mouse TMEM16A channel activation, primary screen; actives 0.3% (n = 340,000); B-score at 10 µM; HEK293 TMEM16A/YFP-H148Q/I152L, iodide quench fluorescence; stronger effect = lower value; AID 623877;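 active = fluorescence-ratio B-score plate-corrected deviation score at least 3 library SD below zero, with starting fluorescence score within 5 deviations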;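 note: channel opened by trigger with iodide after compound preincubation; score built on the fluorescence ratio of max minus min over baseline; more negative score means more quench and so TMEM16A activation or potentiation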
CHT block conf: confirmation of human choline transporter CHT inhibitors. shares compounds with CHT inh. CHT-expressing cells, choline membrane potential dye; LV-to-AA substituted CHT, HEK293 cells. CHT activity remaining % of control (stronger effect = lower value), % at 10 µM. actives 70% (n = 2,400). AID 493221;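 active = choline transporter activity left, mean of duplicates at 10 µM, below buffer-only control mean minus 3 SD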;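 note: depolarization triggered by choline at its EC90 following an EC20 pre-addition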
HEK293 CHT ctr: counter-screen for CHT inhibitors: effect in parental HEK293 cells. membrane potential dye, choline response; active = decrease or increase beyond buffer ±3SD. shares compounds with CHT inh. membrane potential ratio readout (active if shifted either direction beyond buffer ±3SD; no single direction) at 10 µM. AID 493222. actives 4% (n = 2,400);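 note: parental cells lack the transporter so any hit is non-specific; ratio is peak minus trough fluorescence over baseline after EC90 choline challenge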
Of the large screens only hits and unclear results are named; the others gave an inactive call (follow-up assays come after a bar, where shown).

CC(C(=O)Nc1cc([N+](=O)[O-])ccc1Cl)N1CCN(c2ccccc2O)CC1 (stereo not drawn)	none
c1cc2c3c(cccc3c1)C(N1CCCCC1)=N2	CHT inh -6 | CHT block conf 65% | HEK293 CHT ctr 4.6
Cc1noc(NS(=O)(=O)c2ccc(NC(=O)c3oc4ccc(Cl)cc4c3C)cc2)c1C	CHT inh -5.6 | CHT block conf 59% | HEK293 CHT ctr inactive
CN1C(=O)CSC1=Nc1cccc(C(=O)O)c1	none
COCCn1c(SCC(=O)N2CCCc3ccccc32)nc2ccccc2c1=O	CHT inh -5.2 | CHT block conf inactive | HEK293 CHT ctr inactive
CC1CCCCC1NC(=O)c1ccc2c(c1)[nH]c(=O)n2C1CCCC1 (stereo not drawn)	CHT inh -9.9 | CHT block conf 40% | HEK293 CHT ctr inactive
CCOc1ccc([C@@H]2CC=C(C(=O)O)[C@H](c3ccc(Cl)cc3)N2S(=O)(=O)c2ccc(C)cc2)cc1	none (no result: PHOSPHO1 block)
CCOCCCn1c(=S)[nH]c2cc(C(=O)NC3CCCCC3C)ccc2c1=O (stereo not drawn)	none
COc1cccc(CNCC(=O)Nc2ccc(N3CCOCC3)cc2)c1	none
O=C(Nc1ccc(S(=O)(=O)Nc2ccccn2)cc1)c1ccc(Cl)cc1Cl	CHT inh -12 | CHT block conf -0.5% | HEK293 CHT ctr inactive
Cn1cnnc1Sc1ccc(C(=O)NCCC(c2ccccc2)c2ccccc2)cc1[N+](=O)[O-]	CHT inh -10 | CHT block conf 32% | HEK293 CHT ctr inactive
CC(C)Sc1sc(C(=O)O)c(-c2ccc(Cl)cc2)c1C#N	CHT inh -5.7 | CHT block conf 61% | HEK293 CHT ctr inactive
CCNC(=O)C(C)Sc1ccc(Cl)cc1 (stereo not drawn)	none
FC(F)(F)c1ccccc1CNCc1ccncc1	none
Cc1nn(CCC(=O)N2CCN(S(=O)(=O)c3ccc(Cl)cc3)CC2)c(C)c1C	none
N=c1c2c(n(Cc3ccc(F)cc3)c3c1CCC3)CCCC2	none
CCc1ccc(NCc2nc(-c3ccccc3)no2)cc1	CHT inh -5.7 | CHT block conf 58% | HEK293 CHT ctr inactive
COc1cc(C)ccc1OCCON1C(=O)CCC1=O	none
O=C(O)c1cnn(-c2nc(-c3ccc(F)cc3)cs2)c1C(F)(F)F	none
CCC(NC(=O)CCc1nnc(-c2cc(C)on2)o1)C12CC3CC(CC(C3)C1)C2 (stereo not drawn)	CHT inh -7.9 (no result: PHOSPHO1 block) | CHT block conf 44% | HEK293 CHT ctr inactive
O=C(CN1C(=O)/C(=C/c2ccco2)SC1=S)Nc1ccc(O)c(C(=O)O)c1	HDAC3 inhib inconclusive
CCCOc1ccc(C(=O)NNC(=S)NC(=O)c2cccs2)cc1	CHT inh -9.4, ANO1 block 100 | CHT block conf inactive | HEK293 CHT ctr inactive
O=C(O)c1ccc(/C=C2\COc3ccccc3C2=O)cc1	CHT inh -6.8 | CHT block conf 33% | HEK293 CHT ctr inactive
Cc1ccc(Cl)c2c1=NC(=O)C=2c1[nH]c(=S)[nH]c1O	CHT inh -5.8 | CHT block conf inactive | HEK293 CHT ctr inactive
CCOC(=O)c1c(CN(C)C)oc2cc(CN(C)C)c(O)c(CSc3ccccc3)c12	none
CCOc1ccc(N(Cc2cc3cc(C)ccc3[nH]c2=O)C(=O)COC)cc1	none
CCOc1ccc(S(=O)(=O)Nc2ccccc2C(=O)NCc2ccco2)cc1	none
CN(C)CCCn1c(=O)n(C2CCCCC2)c(=O)c2c3c(sc21)CCCCC3	CHT inh -8 (no result: PHOSPHO1 block) | CHT block conf 36% | HEK293 CHT ctr inactive
CCN(CCNC(=O)CN1CCN(Cc2ccc(Cl)cc2)C1=O)c1ccccc1	CHT inh -6.2 | CHT block conf 66% | HEK293 CHT ctr inactive
Cc1ccc(-c2noc(CNc3ccccc3)n2)cc1	CHT inh -5.8 | CHT block conf 44% | HEK293 CHT ctr inactive
Cn1cnnc1SC/C(O)=C(\C#N)c1nc2ccccc2[nH]1	none
O=C1NN(c2ccccc2)C(=O)/C1=C/c1coc2ccccc2c1=O	CHT inh -5.3 | CHT block conf 31% | HEK293 CHT ctr inactive
COc1ccc(CN(C)C(=O)c2ccc3c(=O)n4c(nc3c2)CCC4)c(OC)c1	none (no result: PHOSPHO1 block)
CCN1C(=O)C(CC(=O)Nc2ccc(OC)cc2)N(CCc2ccccc2F)C1=S (stereo not drawn)	none
NC(=O)Cc1ccc(C(=O)c2ccc(Cl)cc2)s1	none
COc1ccc(CNc2ncc(-c3ccccc3)n2C)cc1	CHT inh -5.5 | CHT block conf 57% | HEK293 CHT ctr inactive
CC(C)(C)c1cc(-c2ccccc2)n[nH]1	none
O=C(NNc1ccc([N+](=O)[O-])cc1[N+](=O)[O-])c1ccco1	CHT inh -7.5 | CHT block conf 67.2% | HEK293 CHT ctr inactive
CCCCN(CCCC)c1cn[nH]c(=O)c1Cl	CHT inh -6.6 | CHT block conf 66% | HEK293 CHT ctr inactive
CCCN(Cc1nnc(-c2cccs2)o1)C(=O)c1cc(S(=O)(=O)N2CCOCC2)ccc1C	none (no result: CHT inh, ANO1 block, CHT PAM, PHOSPHO1 block)
COc1ccc(N2CCN(CC(=O)c3c(C)n(C)c4ccc(OC)cc34)CC2)cc1	none
COc1ccnc(N2CCN(c3ccccc3)CC2)c1C#N	CHT inh -8.3 | CHT block conf inactive | HEK293 CHT ctr inactive
Nc1nc(Cl)nc2c1ncn2[C@@H]1O[C@H](CO)[C@@H](O)[C@H]1O	CHT inh -5.81 | CHT block conf 39.2% | HEK293 CHT ctr inactive
Cc1cccc(C(=O)NC(=S)NNC(=O)c2cccs2)c1	CHT inh -10, PHOSPHO1 block 88 | CHT block conf 36% | HEK293 CHT ctr inactive
COCCn1c(SCC(=O)Nc2ccccc2C(F)(F)F)nc2ccccc2c1=O	CHT inh -5.3 | CHT block conf inactive | HEK293 CHT ctr inactive
COc1ccc(-c2cc(C(=O)NCCCN3CCOCC3)c3cc(C(C)C)ccc3n2)cc1	CHT inh -7.4 | CHT block conf 50% | HEK293 CHT ctr inactive
CCOc1ccc(NC(=O)Cn2nc(-c3ccccc3Cl)n(CC)c2=S)cc1	none | CHT block conf inactive | HEK293 CHT ctr inactive
O=C(COc1ccc(F)cc1)Nc1c(C(=O)N2CCC(N3CCCCC3)CC2)oc2ccccc12	CHT inh -11.9 | CHT block conf 28.8% | HEK293 CHT ctr inactive

Bioassay records from PubChem.
